aSyn UTR inh: MLPCN primary screen, SNCA 5' untranslated region; alpha-synuclein 5'UTR reporter, inhibitor activity; AID 1813; inhibition, % (tested at 7.5 µM); 300,000 tested, 0.82% active; in the data active = inhibition above about 60%;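 note: H4 neuroglioblastoma cells stably carrying SNCA 5'UTR luciferase fusion; 0% = DMSO wells and 100% = positive control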
KLF5 inh: kruppel-like factor 5 inhibition; inhibition, % at 5 µM; DLD-1 KLF5 promoter-luciferase reporter, luminescence; 290,000 tested, 0.23% active; AID 1700;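 active = inhibition above a per-plate limit of that plate's mean compound inhibition plus 3 SD, cut at about 60% in these data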;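 note: 0% = DMSO wells and 100% = LY294002 at 200 µM; higher means less KLF5 promoter-driven luciferase light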
IEC-6 cytotox: kills IEC-6 intestinal cells in KLF5 counter-screen | IEC-6 cytotoxicity, luminescence viability | 290,000 tested, 0.78% active | inhibition, % at 5 µM; in the data active = inhibition above about 22%;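 note: 0% = plate median of test compound wells and 100% = cytotoxic reference compound wells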
BaF3 tox: parental Ba/F3 viability inhibition as JAK2V617F counter-screen. CellTiter-Glo ATP luminescence. inhibition, % at 5.6 µM. 220,000 tested, 1.1% active;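 active = inhibition above a per-campaign cutoff, the mean inhibition of all tested compounds plus 3 SD, cut at about 27% in these data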;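 note: 0% = DMSO wells and 100% = JAK Inhibitor I control wells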
APP transl inh: APP translation inhibition; SH-SY5Y APP 5'UTR-luciferase reporter, luminescence; inhibition, % at 2 µM; 190,000 tested, 0.82% active;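 active = inhibition above a set limit, derived from the sample mean plus 3 SD, cut at about 45% in these data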
Ba/F3 V617F tox: loss of viability in JAK2V617F-driven Ba/F3 cells; Ba/F3 EpoR-JAK2V617F viability, ATP luminescence; inhibition, % at 5.6 µM; 220,000 tested, 1.1% active; AID 1446;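 active = inhibition above the campaign mean plus 3 SD over all tested compounds, cut at about 24% in these data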;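 note: cytokine-independent growth of Ba/F3 cells driven by EpoR plus mutant JAK2; 0% = DMSO-treated cells and 100% = JAK inhibitor I control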
* = called active by the depositor; nt = not tested or not shown. In the library only some 2.1% were active in any assay of this set; here they are far more common.

SMILES	aSyn UTR inh	KLF5 inh	IEC-6 cytotox	BaF3 tox	APP transl inh	Ba/F3 V617F tox
CC(=O)OC(CC(=O)O)C[N+](C)(C)C (configuration not stated)	67.7*	-5.9	-8.3	8.1	-13.3	-1.6
Cc1ccc(C(=O)O/N=C/c2c(N3CCOCC3)n(C)c3ccccc23)cc1	77.4*	8.3	-3.6	3.3	70.3*	-3.0
COc1ccc(OC)c(CCNC(=O)Cn2nc(C)c3c(C)n(-c4ccccc4)nc3c2=O)c1	4.1	-20.2	-3.1	nt	nt	nt
CCc1nc(SCC(=O)Nc2ccccc2Cl)n[nH]1	2.1	-4.4	6.7	nt	nt	nt
CC[n+]1c(C)cc(C)n1-c1ccccc1	-5.4	-20.6	4.8	64.6*	5.2	63.3*
O=C(CNS(=O)(=O)c1ccc(Br)s1)NCc1ccccc1	-6.0	-27.1	-9.7	nt	nt	nt
O=C1c2ccccc2C(=O)N1CC(O)COc1ccccc1Cl (configuration not stated)	-12.1	-102.5	-5.2	nt	nt	nt
COc1ccc(-c2[nH]ncc2/C=C(/C#N)C(=O)NC2CCCCC2)cc1	48.0	-23.9	16.0	3.4	8.1	0.9
O=C(Nc1cccc(C(F)(F)F)c1)Oc1ccc(Cl)c2cccnc12	75.1*	-6.8	-3.0	1.7	nt	-4.8
COc1cc(SC)ccc1C(=O)N1CCN(c2ccccc2OC)CC1	23.7	36.2	30.6*	19.8	14.5	12.6
COc1cccc(C(=O)N/N=C(/c2ccccc2)c2ccccn2)c1	73.0*	20.1	18.9	96.7*	14.8	101.0*
O=c1c2cccc3c2c(nn1CN1CCOCC1)-c1ccccc1-3	18.8	-19.1	12.8	27.7*	11.1	6.3
CCC(NC(=O)c1cncc(Br)c1)c1ccccc1 (configuration not stated)	15.4	nt	nt	nt	nt	nt
CCCCCn1c(N)c(C#N)c2nc3ccccc3nc21	42.7	-7.4	2.3	3.6	-0.1	0.3
Cn1c(SCCN2CCCC2)nnc1C1CCN(S(=O)(=O)c2cccc(F)c2)CC1	10.7	-52.2	1.6	nt	nt	nt
CC(C)c1ccc(C(=O)NNC(=O)C2C3CCC(C3)C2C(=O)O)cc1 (configuration not stated)	-115.3	-180.9	3.4	nt	nt	nt
c1ccc(CNc2ncnc3sccc23)cc1	22.0	-23.7	-1.7	nt	nt	nt
Cc1cc(C)c(NC(=O)CN2C(=O)NC3(CCCc4ccccc43)C2=O)c(Cl)c1 (configuration not stated)	13.2	nt	nt	nt	nt	nt
Cc1ccc(-n2c(-c3ccccc3)c[n+]3c2CCC3)cc1	-31.8	-2.3	3.6	68.0*	-1.0	76.8*
CN(Cc1cnc2nc(N)nc(N)c2n1)c1ccc(C(=O)N[C@@H](CCC(=O)O)C(=O)O)cc1	77.5*	nt	nt	nt	nt	nt
Cc1cc2nc(/N=C(\N)NC(=O)C(C)C)nc(C)c2cc1C	28.8	-7.0	9.4	29.5*	nt	11.6
O=C(CN1C(=O)c2ccccc2S1(=O)=O)c1ccc(OC(F)F)cc1	86.4*	2.9	-8.8	nt	nt	nt
O=C(/C=C/c1cccc(Cl)c1)c1ccc([N+](=O)[O-])o1	91.2*	nt	nt	nt	nt	nt
CCOc1ccc(N(CC(=O)Nc2ccc(C)c(C)c2)S(=O)(=O)c2c(C)noc2C)cc1	12.1	13.3	1.9	1.9	-13.7	2.1
O=C(O)C1CSC(c2ccccc2)N1C(=O)c1ccco1 (configuration not stated)	0.5	-27.4	-1.2	5.2	49.9*	-1.9
SMILES	aSyn UTR inh	KLF5 inh	IEC-6 cytotox	BaF3 tox	APP transl inh	Ba/F3 V617F tox
Cc1[nH]c(=O)[nH]c(=S)c1C(=O)Nc1ccc(Cl)c(Cl)c1	-2.9	nt	nt	nt	nt	nt
Cc1ccc(-n2c(C)cc(C(=O)COc3cccnc3[N+](=O)[O-])c2C)cc1	64.1*	28.0	0.9	5.7	-26.9	0.8
C#CCOCCOCCOCCNc1nc(N2CCN(C(=O)CCCCCCCCCCNC(=O)[C@H](CCCCN)n3cc(CCCC(=O)O)nn3)CC2)nc(N2CCN(C(=O)CCCCCCCCCCNC(=O)[C@H](CCCN=C(N)N)n3cc(C[C@@H](C)CC)nn3)CC2)n1	-132.2	nt	nt	nt	nt	nt
S=c1nc[nH]c2c1ncn2C1CCCO1 (configuration not stated)	2.1	8.3	78.2*	44.5*	nt	63.1*
CNC(=O)c1c[nH]c2ccc(S(=O)(=O)Nc3cccc(SC)c3)cc2c1=O	-0.9	-10.9	4.1	nt	nt	nt
COc1cc(OC)cc(C(=O)NNC(=O)c2ccccn2)c1	72.7*	13.6	8.8	-2.2	37.8	-2.6
C=CCn1cc(/C=N/Nc2nc3ccccc3[nH]2)c2ccccc21	-194.9	-30.9	22.8*	3.5	-39.6	0.7
COc1ccc(C(=O)NC(=S)NNC(=O)c2ccc3ccccc3n2)cc1	73.1*	-19.8	3.9	0.9	nt	5.6
CCC(=NCCc1c(C)[nH]c2ccc(C)cc12)C1=C(O)CC(c2ccccc2)CC1=O (configuration not stated)	104.0*	-30.6	-2.0	5.6	94.9*	-1.8
Cc1csc(C(C)N(C)C(=O)c2ccc(OC3CCN(Cc4ccccn4)CC3)cc2)n1 (configuration not stated)	-6.9	-28.8	-11.4	nt	nt	nt
Fc1ccc(NC(=S)N2CCOCC2)c(F)c1	12.4	-10.8	-1.3	nt	nt	nt
COc1ccc2nc(C)cc(SCC(=O)N/N=C/c3ccccc3)c2c1	-0.4	9.3	-7.7	1.6	1.5	1.4
O=C(c1ccco1)N1CCN(Cc2cc(=O)c(OCc3ccc(F)cc3)co2)CC1	-5.2	nt	nt	nt	nt	nt
COc1cc2nc(N3CCN(c4cc(C)ccc4C)CC3)nc(N)c2cc1OC	94.5*	-37.8	10.5	nt	nt	nt
O=C(O)c1ccc(-c2nnn(Cc3cccc(C(F)(F)F)c3)n2)cc1	16.9	-11.3	-3.6	-0.6	nt	-3.7
Cc1ccc(-n2nc3c(=O)n(CC(=O)NCCc4cccs4)nc(C)c3c2C)cc1	42.8	-8.0	6.4	nt	nt	nt
O=C1C(Cl)=C(NCCCN2CCOCC2)C(=O)N1CCc1ccccc1	-125.9	19.0	7.7	3.7	50.7*	5.1
CC(=O)N1CCCN(Cc2cn(-c3ccc(C)cc3)nc2-c2cccc(C)c2)CC1	-1.1	-21.9	1.8	40.6*	-6.2	-0.4
CCN1CCN(CCC(=O)Nc2cccc(C)c2)CC1	8.8	-51.1	0.8	nt	nt	nt
COC(=O)c1cccc(NC(=O)/C=C/c2ccc3c(c2)OCO3)c1	102.3*	5.5	-9.7	15.6	-11.8	17.2
C[n+]1ccc(/C=C/c2ccccc2O)c2ccccc21	-14.5	6.0	-1.9	71.2*	12.1	58.0*
Cc1cc(C(N)=O)c2ccccc2n1	2.5	-20.6	-0.1	1.5	9.6	1.5
O=C(NCC(=O)N1CCC2(CC1)NCCc1[nH]cnc12)c1ccc2ccccc2c1	6.9	-22.8	-6.0	nt	nt	nt
Cc1ccc(NC(=O)C2(c3ccc([N+](=O)[O-])cc3)CCCC2)cc1	25.9	-4.0	-0.6	49.7*	-0.5	2.4
N/C(=N\O)c1cn(Cc2ccccc2Cl)c2ccccc12	7.5	-25.8	10.3	nt	nt	nt
CCn1c2ccc(F)cc2c2nnc(SCCN3CCCCC3)nc21	5.1	-4.3	6.3	nt	nt	nt
CC1(c2nnc(-c3ccc(Cl)cc3)o2)CC(c2cccnc2)=NO1 (configuration not stated)	-3.8	nt	nt	nt	nt	nt

Source: PubChem BioAssay (several laboratories)
